# Assay outcomes deposited in PubChem BioAssay by several laboratories.
# STAT3 blocker = inhibitors of IL-6 induced STAT3 signaling. U3A cells, IL-6 STAT3-luciferase reporter, luminescence; host cell line lacks STAT1. actives 0.89% (n = 190,000). inhibition, % at 5.5 µM;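 active = inhibition above the mean inhibition across all screened compounds plus 3 SD, cut at about 44% in these data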;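 also: 0% = DMSO only wells and 100% = 100 µM nifuroxazide control wells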
# STAT1 inh = reduces IFN-gamma driven STAT1 reporter signal | NIH 3T3 STAT1-luciferase reporter, luminescence | inhibition, % at 5.5 µM | actives 0.35% (n = 200,000);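 active = inhibition above a set limit, the mean inhibition across all tested compounds plus 3 SD, cut at about 34% in these data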;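 also: 0% = IFN-gamma with DMSO and 100% = IFN-gamma with 300 µM nifuroxazide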
# HSF1 inh = HSF1 inhibition | NIH3T3-HGL HSE-luciferase, MG132-induced, luminescence 8 h; hits give low values | activity change, negative = inhibition, % at 7.5 µM (by protocol) | actives 0.77% (n = 300,000) | AID 2098;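 active = more than half of replicate wells show activity change below -50%, luminescence cut by over half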;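 also: luciferase reports HSF-1 transcriptional activity via heat shock element; 0% = median of DMSO wells and -100% = zero luminescence signal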
# HSP90 inh = blocks HSP90-mediated luciferase refolding in reticulocyte lysate; Rabbit reticulocyte lysate, luciferase refolding luminescence, 3 h; actives 0.91% (n = 290,000); inhibition, % at 5.6 µM; AID 1789;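 active = inhibition above the screen-wide mean plus 3 SD, computed separately per campaign, cut at about 16% in these data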;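 also: 0% = DMSO wells and 100% = 60 µM geldanamycin wells; inhibitors lower the luminescence because luciferase stays unfolded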
# C8 TRAIL sens = sensitizes caspase-8 expressing cells to TRAIL | NB7+C8 cells + TRAIL, ATPlite viability luminescence | inhibition (viability loss, TRAIL sensitization), % at 10 µM | actives 1% (n = 360,000);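 active = compounds causing at least 50% loss of cell viability in the single-dose screen, relative to plate controls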
# PPC-1+TRAIL kill = compounds killing PPC-1 cancer cells with TRAIL present (potentiator screen, no TRAIL-free arm) | PPC-1 cells + TRAIL, ATPLite viability luminescence | actives 0.41% (n = 220,000) | AID 1443 | cell killing (% activity), % at 4 µM or 5 µM;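 active = cell killing above 50% in the first pass at 4 µM, then a duplicate retest at 5 µM averaging 50% or more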;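 also: plate controls were cells with TRAIL plus DMSO for no effect and medium-only wells lacking cells for full effect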
# Active calls of the source: *; . = not tested or not shown. Sampled rows, rich in hits. Any-hit rate of the full collection: about 2.4%.
SMILES,STAT3 blocker,STAT1 inh,HSF1 inh,HSP90 inh,C8 TRAIL sens,PPC-1+TRAIL kill
Cc1cc(C(=O)CN2C(=O)C(=O)N(Cc3ccccc3)C2=O)c(C)n1-c1ccc2c(c1)OCCO2,-5.7,6.8,-70.4*,-3.6,0.1,18.3
COC(=O)[C@@]12C[C@@H](CC(=O)NCc3ccc(OC)c(OC)c3)C(=O)N(Cc3ccccc3)C1=CCC(C)(C)C2,.,.,.,.,-4.6,.
COc1ccc(C(=O)NCCN2CCC(n3c(=O)[nH]c4ccccc43)CC2)cc1F,.,.,.,.,25.2,.
CC(C)c1ccc(NC(=O)C2Cc3c(-c4ccco4)ccnc3O2)cc1 (centres undefined),.,.,.,.,15.5,.
CC(C)c1ccc(S(=O)(=O)/N=C2/C=C(Sc3ncn[nH]3)C(=O)c3ccccc32)cc1,-59.2,11.2,.,59.6*,8.3,39.2
COC(=O)c1cccc(Cn2cc([N+](=O)[O-])cn2)c1,1.3,6.3,3.3,0.0,.,15.4
N/C(=N\N=C\c1cccc([N+](=O)[O-])c1)c1nonc1N,.,.,10.0,4.3,-18.6,7.5
COc1ccc(-c2cc3cc4c(cc3cn2)OCO4)cc1,.,.,.,.,54.5*,.
CC(C)Nc1nc(Nc2ccc(F)cc2)c2sccc2n1,.,.,.,.,3.9,.
O=C(Nc1cccc(-c2ccc(N3CCOCC3)nn2)c1)c1ccccc1Cl,.,.,19.9,.,60.7*,.
COc1cc(C=C2CCCC(=Cc3ccc(OCC4CO4)c(OC)c3)C2=O)ccc1OCC1CO1 (centres undefined),.,.,.,.,16.5,.
CCOc1ccc(-c2cn3ccccc3n2)cc1[N+](=O)[O-],4.3,-30.4,23.6,3.4,52.2*,39.9
C(=N\Nc1nncc2ccccc12)/c1ccccc1,.,.,24.8,1.9,49.7*,27.4
CCN1/C(=C/c2ccc3cc(C)ccc3[n+]2CC)Sc2ccc3sccc3c21,.,.,13.9,.,94.3*,.
COC(=O)[C@@]12C[C@@H](CC(=O)NCCCCc3ccccc3)C(=O)N(Cc3ccco3)C1=CCC(C)(C)C2,.,.,.,.,1.0,.
CC(C)C(=O)N1CCCC1(C)C(=O)NCc1ccc(Cl)cc1 (centres undefined),.,.,.,.,6.8,.
O=C(Nc1cccc([N+](=O)[O-])c1)c1cc2ccccc2cc1O,.,.,2.4,-3.3,59.6*,27.8
COc1ccc(-c2noc(-c3ccc4c(c3)OCO4)n2)cc1,17.3,-23.8,12.5,-3.3,45.4*,29.1
COc1cccc(/C=N/Nc2ccc(C(=O)O)cc2)c1O,100.1*,90.8*,.,95.2*,55.9*,18.1
CN1CCN(C(=O)/C=C/c2ccc(C#N)cc2)CC1,.,.,1.8,4.5,-14.0,.
Cc1ccnc(SC2CC(=O)N(c3ccc(Cl)cc3)C2=O)n1 (centres undefined),.,.,-4.7,-0.6,-3.2,.
Cc1ccc(Nc2nc(N)nc(CCl)n2)cc1,.,.,28.3,8.2,93.2*,48.0
CCOC(=O)C1(C)CCCCCN1C(=O)c1ccccc1F (centres undefined),.,.,.,.,-3.5,.
CN(C)c1ncnc2c1ncn2[C@H]1CN(Cc2ccc3c(c2)OCO3)C[C@@H](CO)O1,.,.,.,.,-9.7,.
Cn1nc(C(C)(C)C)cc1C(=O)N1CCCCC1c1cc(C(=O)Nc2ccc(F)c(Cl)c2)no1 (centres undefined),.,.,.,.,15.9,.
SMILES,STAT3 blocker,STAT1 inh,HSF1 inh,HSP90 inh,C8 TRAIL sens,PPC-1+TRAIL kill
c1ccc(-c2cc3cc4c(cc3cn2)OCO4)cc1,.,.,.,.,50.7*,.
CCCS(=O)(=O)NC(=O)C1(C)CCCN(C(=O)c2cc(F)cc(F)c2)C1 (centres undefined),.,.,.,.,-5.2,.
COc1cc(OC)cc(C(=O)Nc2ccc3c(c2)OCCO3)c1,.,.,15.1,-0.6,51.4*,.
COc1ccccc1NC(=O)C1=C(C)NC2=C(C(=O)CC(c3ccc(OC)c(OC)c3)C2)C1c1coc2ccccc2c1=O (centres undefined),17.8,3.1,30.2,16.2*,-3.3,10.4
CCOc1ccc(N2C(N)=NC(N)=NC2(C)C)cc1,11.4,-13.3,-9.6,1.6,74.7*,33.3
C[C@H]1CN([C@@H](C)CO)C(=O)CCCn2nncc2CO[C@H]1CN(C)C(=O)c1ccc2ccn(C)c2c1,.,.,.,.,-11.6,.
CC(=O)N(Cc1ccc(F)cc1)C1=C(NCc2ccccc2)C(=O)c2ccccc2C1=O,2.1,7.4,28.8,11.2,96.5*,46.0
CCOC(=O)C1=C(C)NC2=C(C(=O)CC(c3ccc(OC)c(OC)c3)C2)C1c1ccc(C)o1 (centres undefined),14.0,3.4,.,-3.1,-13.5,0.6
CN(C)c1ccc(C(=O)N2CCC2(C)C(=O)O)cc1 (centres undefined),.,.,.,.,-1.3,.
